NPYLR7 agonist: mosquito NPYLR7 agonism; AID 1259423; actives 0.15% (n = 270,000); activation, % at 10 µM; HEK293T NPYLR7/Galpha15, GCaMP6s calcium fluorescence; in the data active = activation above about 40%
mcGAS lum: blocks mouse cGAS activity. recombinant cGAS, Kinase-Glo ATP depletion luminescence. inhibition, % at 12.5 µM. actives 0.15% (n = 160,000). AID 1259399
hcGAS inh: blocks human cGAS activity | inhibition, % at 12.5 µM | recombinant h-cGAS, ATP depletion, Kinase-Glo luminescence | actives 0.081% (n = 290,000) | AID 1259398
Target sequence (Q8N884 whole entry, looked up): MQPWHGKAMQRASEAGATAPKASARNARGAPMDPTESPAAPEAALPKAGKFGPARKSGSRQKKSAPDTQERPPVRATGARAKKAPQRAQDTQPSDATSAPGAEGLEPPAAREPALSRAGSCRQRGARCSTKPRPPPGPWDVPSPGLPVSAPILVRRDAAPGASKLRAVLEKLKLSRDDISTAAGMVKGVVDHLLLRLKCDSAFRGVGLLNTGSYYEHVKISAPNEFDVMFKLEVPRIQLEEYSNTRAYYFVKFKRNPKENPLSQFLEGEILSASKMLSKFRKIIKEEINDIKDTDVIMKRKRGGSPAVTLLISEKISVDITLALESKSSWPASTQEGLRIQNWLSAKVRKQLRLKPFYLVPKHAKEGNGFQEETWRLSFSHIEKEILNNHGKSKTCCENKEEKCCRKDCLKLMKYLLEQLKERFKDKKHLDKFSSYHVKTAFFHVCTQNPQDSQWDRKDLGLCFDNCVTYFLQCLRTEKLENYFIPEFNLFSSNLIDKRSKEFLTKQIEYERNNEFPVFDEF
Large screens that a line does not name were inactive; ! = a repeat was not active. Compounds with a hit are over-represented: about 0.3% of the library has one in this group of screens. Rule as the data show it, unless noted: active = inhibition above about 40%; inactive = the rest.

COc1cccc(OC)c1OCCCOc1ccc([N+](=O)[O-])cc1	none (no result: mcGAS lum)
CN(C)c1ccc(/C=C2/SC(=S)N(CC(=O)O)C2=O)cc1Br	NPYLR7 agonist 124.2 (no result: mcGAS lum)
COC(=O)c1cc(N)c(/C=C/c2cccs2)s1	NPYLR7 agonist 184 (no result: mcGAS lum)
COc1ccccc1-c1cc(C(=O)NCCCN2CCOCC2)n2nc(-c3ccccc3)cc2n1	none (no result: NPYLR7 agonist)
Cc1[nH]c(/C=C2\C(=O)Nc3ccc(S(=O)(=O)N(C)c4cccc(Cl)c4)cc32)c(C)c1C(=O)N1CCN(C)CC1	none
Cc1cccc2[nH]c(CCNC(=O)c3cc(C(C)C)on3)nc12	hcGAS inh 72.6
Cc1cc(O)c(C(c2cccc(Cl)c2)N2CCN(C)CC2)c(=O)n1Cc1cccnc1 (stereo not drawn)	none (no result: mcGAS lum)
COc1cc(-c2ccccc2)c2ccccc2n1	none (no result: mcGAS lum)
O=c1c2ccc(-c3cccnc3)nc2[nH]n1-c1ccccc1	none (no result: mcGAS lum)
CS(=O)(=O)c1ccc(S(=O)(=O)N2CCN(Cc3cc(=O)c(OCc4ccc(F)cc4)co3)CC2)cc1	none
CCCCc1ccc(C(=O)Nc2ccc(N3CCCC3)c(C(=O)NC(C)c3ccccc3)c2)cc1 (stereo not drawn)	none
Cc1ccccc1C1CCCN1C(=O)C(C)(C)NC(=O)c1cccs1 (stereo not drawn)	hcGAS inh 50 (no result: mcGAS lum)
COc1ccc(CCNC(=O)c2cc(-c3ccccc3OC)nc3cc(-c4ccccc4)nn23)cc1OC	none
CCOC=C(C#N)c1nc(C)cs1	NPYLR7 agonist 83.7 (no result: mcGAS lum)
O=C(O[C@@H]1Cc2c(O)cc(O)cc2O[C@@H]1c1ccc(O)c(O)c1)c1cc(O)c(O)c(O)c1	hcGAS inh 49.5 (no result: mcGAS lum)
COc1ccccc1Oc1nc2ccccn2c(=O)c1/C=C(\C#N)c1nc2ccccc2s1	NPYLR7 agonist 65
Cc1nc(SCCO)c2c3c(sc2n1)CCCC3	none
CN1C(=S)N(C2CCCCC2)C(=O)/C1=C\c1ccc2c(c1)OCO2	NPYLR7 agonist 46
CC(C)CCNC(=O)c1cc(-c2ccccc2F)nc2cc(-c3ccccc3)nn12	none
Nc1nc2nc(Br)[nH]c2c(=O)[nH]1	hcGAS inh 52
CN1C(=S)N(c2ccc3c(c2)OCO3)C(=O)/C1=C\c1cccc(OCCO)c1	none
NC(=O)n1c(O)c(C(=O)c2cccs2)c2cc(Cl)ccc21	hcGAS inh 67 (no result: mcGAS lum)
CCOc1ccc(C(C2Sc3nc(C)nn3C2=O)N2CCN(CC)CC2)cc1OC (stereo not drawn)	none
CC1(C)ON=C(c2ccc(F)cc2)N(Cc2ccc3c(c2)OCO3)C1=O	none (no result: mcGAS lum)
COCc1cc(C)nc(OCC(=O)N/N=C\c2cc(I)c(O)c([N+](=O)[O-])c2)c1C#N	mcGAS lum 67.4
Cc1ccc(-c2ccnc3c(C(=O)O)cnn23)o1	none (no result: mcGAS lum)
CC(Nc1nc2ccccc2s1)C(=O)N1CCSCC1 (stereo not drawn)	none (no result: mcGAS lum)
CC(C)C(NCC(O)COCc1ccccc1)c1nc(-c2ccc([N+](=O)[O-])cc2)no1 (stereo not drawn)	none
CC(=O)Nc1ccc(NC(=O)CSc2nc(=O)n3ccccc3n2)cc1	none
CN1C(=S)N(CCCN2CCOCC2)C(=O)/C1=C\c1ccc2c(c1)OCO2	none
Cc1ccc(N(CCC#N)C(=O)CN2CCCc3ccccc32)cc1C	none
O=C(NCc1cccc(C(F)(F)F)c1)c1csc(CSc2nnc(Cc3ccccc3)n2-c2ccccc2)n1	none
CCC1CN(C(=O)c2cc(C(C)C)on2)CCC(=O)N1Cc1ccccc1 (stereo not drawn)	NPYLR7 agonist 62 (no result: mcGAS lum)
Cn1c(SCC(=O)NC(C)(C)C)nc2ccccc21	none
Cc1cc(Cl)cc2sc(N(CCCn3ccnc3)C(=O)c3ccco3)nc12	none
Cn1cnnc1SCc1ccc(C(=O)NNC(=O)c2c(F)cccc2Cl)cc1	none
CCc1nc2ccc(C(=O)Nc3ccc4c(c3)OCC(=O)N4)cn2c1N(C)C(=O)COc1ccccc1	none
COc1ccc(CCNC(=O)c2c(C)noc2-c2ccccc2Cl)cn1	none
O=c1c(-c2cc(O)c(O)c(O)c2)coc2cc(O)c(O)c(O)c12	mcGAS lum 82.2, hcGAS inh 70.7 (no result: NPYLR7 agonist)
Cc1nc2nc(-c3cc(Cl)ccc3O)cc(C(=O)O)c2[nH]1	mcGAS lum 51
COc1ccc(NC(=O)N2CCN(c3nc(-c4ccco4)nc4cc(Cl)ccc34)CC2)cc1	none
CC(C)(C)C1CCc2sc(C(=O)N3CCNC(=O)C3)cc2C1 (stereo not drawn)	mcGAS lum 93
Cc1cc(C)cc(N2C(=O)CSC2c2ccc(NC(=O)CCl)cc2)c1 (stereo not drawn)	none
COc1ccccc1-c1nc2ccc(C)cn2c1NC(=O)COc1ccccc1	none
CC(C)NCC(O)c1cc(O)cc(O)c1 (stereo not drawn)	none
COc1ccc(CCNC(=O)c2ccccc2N2CCC(NC(=O)c3ccco3)CC2)cc1OC	mcGAS lum 78.0
Cc1ccc(Nc2nc(NCCc3ccccc3)nc3nccnc23)c(C)c1	none (no result: mcGAS lum)
O=[N+]([O-])c1c[n+]([O-])n(-c2cccc(Cl)c2)n1	NPYLR7 agonist 74
C=CCN1C(=O)CC2(C1=O)C(=O)N(CCCCOc1ccccc1)c1ccc(Cl)cc12 (stereo not drawn)	none
N#Cc1ccc(NC(=O)CSc2nncn2CCc2cccs2)cc1	none (no result: mcGAS lum)
COc1cc(C)ccc1OCCN1CC[C@]2(OC)CC[C@H](OC)C[C@H]12	none (no result: NPYLR7 agonist)
COc1ccc2c(c1OC)C(=O)OC2CC(=O)c1ccc([N+](=O)[O-])cc1 (stereo not drawn)	mcGAS lum 58
CC(C)(NC(=O)c1cccs1)C(=O)NC1CCN(Cc2ccccc2)C1 (stereo not drawn)	none (no result: mcGAS lum)
COc1ccc(NS(=O)(=O)c2ccc3[nH]cc(C(=O)O)c(=O)c3c2)cc1OC	none
CCCS(=O)(=O)N1CCN=C1SCc1ccccc1C	NPYLR7 agonist 44
COc1ccc(Oc2nc3c(C)cccn3c(=O)c2/C=C(\C#N)c2nc3ccccc3s2)cc1	none
CCCCC(=O)Nc1c(C)nc2c(C)cccn2c1=O	none (no result: mcGAS lum)
CC1=NN(c2ccc(Cl)c(C(=O)O)c2)C(=O)/C1=C\c1ccc(Br)c([N+](=O)[O-])c1	mcGAS lum 50
CC1(C)CC(c2nccn2CCOc2ccccc2)CCO1 (stereo not drawn)	none (no result: mcGAS lum)
O=S(=O)(Nc1cc(Sc2ncn[nH]2)c(O)c2ccccc12)c1ccc(Br)cc1	mcGAS lum 44
O=S(=O)(O)c1cc(N=C=S)ccc1/C=C/c1ccc(N=C=S)cc1S(=O)(=O)O	hcGAS inh 86 (no result: mcGAS lum)
COc1cc(/C=C2\C(=N)N3N=CSC3=NC2=O)cc(Br)c1OC(=O)c1ccco1	NPYLR7 agonist 49 (no result: mcGAS lum)
O=C(c1cccs1)N1CCC(c2nc(-c3ccncc3)no2)CC1	none
CC1CC2(C)Oc3ccccc3C3OCC1(CO)C(C)C32 (stereo not drawn)	NPYLR7 agonist 43
N#CC1C(=N)Oc2cc(O)ccc2C1c1ccc(Cl)cc1Cl (stereo not drawn)	NPYLR7 agonist 96 (no result: mcGAS lum)
CC(C)=CC(=O)N1CC[C@@H](c2sccc2C)[C@H](O)C1	none (no result: mcGAS lum)
CC1(C)OC2c3ccccc3OC3(C)CCC1CC23 (stereo not drawn)	none (no result: mcGAS lum)
O=C(CNC(=O)C(c1ccccc1)c1ccccc1)N=Nc1c(O)[nH]c2ccc([N+](=O)[O-])cc12	none
Cc1c(C#N)c(NC(=O)CN2CC(C)CC(C)C2)n(CC2CCCO2)c1C (stereo not drawn)	none
CCOc1cccc(/C=C(/C#N)c2nc(C)cs2)c1OC(F)F	none (no result: mcGAS lum)
COCc1cc(N2CCN(c3ccc(OC)cc3)CC2)nc(SCc2ccc(C(=O)NCc3ccccn3)cc2)n1	none
COc1ccccc1Oc1nc(N2CCOCC2)nc2c1CN(Cc1ccc([N+](=O)[O-])cc1)CC2	none (no result: mcGAS lum)
CN1C(=CP(=O)(N(C)C)N(C)C)C(C)(C)c2ccccc21	none (no result: mcGAS lum)

Screening results: PubChem BioAssay, Fisher Drug Discovery Resource Center
